# In PubChem BioAssay:
# Activity calls are given as the source filed them. Unless noted, no rule for the calls is given here.
# Tests used:
# [1] = tested on: Wnt5a (protein binding on small-molecule microarray); test: small molecules binding Wnt5a protein – biophysical, small-molecule microarray, 635/667 nm fluorescence, primary screen (AID 1142); conditions: 635 nm fluorescence, higher = more signal;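 also: fluorescence read at 667 nm with signal to noise per printed feature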
# [2] = ATP-based viability of Huh7 replicon cells – cell-based, CellTiter-Glo luminescence, basal, 48 h, cytotoxicity control for HCV replication inhibitor project, primary screen (AID 1143); conditions: higher = more signal, called active from +8 up or from −8 down;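 also: Huh7 hepatoma cells carrying a hepatitis C replication reporter with no stimulus; test concentration not given here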
# [3] = Pseudomonas biofilm growth suppression – PAO1 strain, BacTiter-Glo luminescence, LB-PBS, primary screen (AID 1144); conditions: P. aeruginosa PAO1 biofilm, 12 h, higher = more signal
# [4] = basal CRE-LacZ reporter activity in PC12 – cell-based, unstimulated, primary screen (AID 1145); conditions: no forskolin, luminescence, 4.5 h, higher = more signal, called active from +8 up or from −8 down
# [5] = forskolin-driven CRE-LacZ activity in PC12 – cell-based, CRE-LacZ reporter, forskolin-stimulated, primary screen (AID 1146); conditions: luminescence, 4.5 h, higher = more signal, called active from +8 up or from −8 down;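 also: PC12 cells with 6xCRE LacZ reporter stimulated by forskolin 10 µM; beta-galactosidase reporter signal reflecting CREB driven transcription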
# [6] = target: Streptavidin (Streptomyces avidinii) (UniProt P22629); test: compounds binding control protein streptavidin – biophysical, small-molecule microarray, 635/667 nm fluorescence, artefact control for SMM compound annotation, primary screen (AID 1147); conditions: higher = more signal;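 also: signal reflects streptavidin binding to arrayed compounds as a control protein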
# Sequence of Streptavidin (Streptomyces avidinii) (P22629 whole entry, looked up): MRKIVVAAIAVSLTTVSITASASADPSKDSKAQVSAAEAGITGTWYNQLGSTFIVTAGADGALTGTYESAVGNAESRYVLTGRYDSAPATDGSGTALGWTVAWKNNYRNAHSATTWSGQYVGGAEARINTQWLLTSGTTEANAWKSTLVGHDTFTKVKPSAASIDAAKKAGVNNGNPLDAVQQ
# [7] = probe aInhba binding on compound microarray – biochemical, small-molecule microarray, 635/667 nm fluorescence, primary screen (AID 1148); conditions: higher = more signal;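 also: score merges 667nm spot fluorescence with signal-to-noise for antibody binding to printed compounds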
# Torsin-1A (Homo sapiens) [8] = target: Torsin-1A (Homo sapiens) (UniProt O14656); test: TOR1A wild-type binding on microarray – cell lysate, small-molecule microarray, lysate, 635/667 nm, primary screen (AID 1149); conditions: COS7 hTOR1A-WT lysate, 635 nm fluorescence, higher = more signal
# Sequence of Torsin-1A (Homo sapiens) (O14656 whole entry, looked up): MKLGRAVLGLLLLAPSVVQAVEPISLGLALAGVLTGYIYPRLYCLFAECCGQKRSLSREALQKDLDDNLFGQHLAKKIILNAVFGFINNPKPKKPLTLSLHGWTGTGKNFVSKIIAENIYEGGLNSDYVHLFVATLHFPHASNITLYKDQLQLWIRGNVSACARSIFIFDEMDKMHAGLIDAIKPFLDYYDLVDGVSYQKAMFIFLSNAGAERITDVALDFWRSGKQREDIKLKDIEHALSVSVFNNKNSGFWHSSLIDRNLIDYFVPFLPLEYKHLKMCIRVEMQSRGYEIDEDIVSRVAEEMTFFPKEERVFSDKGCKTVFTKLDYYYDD
# Torsin-1A (Homo sapiens) [9] = target: Torsin-1A (Homo sapiens) (UniProt O14656); test: torsin A mutant lysate binding on microarrays – cell lysate, small-molecule microarray, COS7 lysate, 635/667 nm fluorescence, primary screen (AID 1150); conditions: COS7 hTOR1A mutant lysate, 635 nm fluorescence, higher = more signal;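 also: score pools 667 nm emission and signal to noise measuring lysate protein binding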
# [10] = tested on: Sonic hedgehog protein (Shh); test: Sonic hedgehog microarray binding compounds – biochemical, small-molecule microarray, 635/667 nm fluorescence, primary screen (AID 1151); conditions: 635 nm fluorescence, higher = more signal;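 also: Shh protein binding to compounds spotted on small-molecule microarray slides; score combines spot fluorescence intensity with signal-to-noise across triplicate slides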
# [11] = optical density shifts of acrAB sulA E. coli – strain DRC41, OD650, 48 h, E. coli filamentation inducer project, primary screen (AID 1152); conditions: higher = more signal, called active from +8 up or from −8 down;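 also: E. coli MC1000 strain DRC41 lacking acrAB efflux pump and sulA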
# [12] = probe aLefty1 binding on compound microarray – biochemical, small-molecule microarray, 635/667 nm fluorescence, primary screen (AID 1153); conditions: higher = more signal;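 also: score merges spot fluorescence with signal-to-noise ratio from the scanned slide images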
# [13] = plasmodial surface anion channel blockers, osmotic lysis – cell-based, P. falciparum Indochina, OD700, 1 h, primary screen (AID 1154); conditions: P. falciparum Indochina infected RBC osmotic lysis, higher = more signal, called active from +8 up or from −8 down
# [14] = plasmodial surface anion channel blockers, osmotic lysis – cell-based, P. falciparum Indochina, OD700, 2 h, primary screen (AID 1155);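 also: lysis reports solute entry through the parasite surface anion channel PSAC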; conditions: P. falciparum Indochina infected erythrocytes, higher = more signal, called active from +8 up or from −8 down
# [15] = changes in parasitized red cell lysis, either direction – P. falciparum Indochina, OD700, 3 h, PSAC antagonist project, primary screen (AID 1156); conditions: P. falciparum-infected erythrocytes, osmotic lysis, higher = more signal, called active from +8 up or from −8 down
# [16] = plasmodial surface anion channel blockers, osmotic lysis – cell-based, P. falciparum Indochina, OD700, 18 h, primary screen (AID 1157); conditions: P. falciparum Indochina infected erythrocytes, osmotic lysis OD700, 18 h; higher = more signal, called active from +8 up or from −8 down
# [17] = S6 kinase pathway phospho-S6 level changes – cell-based, A549, cytoblot, luminescence, serum-stimulated, primary screen (AID 1158); conditions: 5 h, higher = more signal;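 also: serum-stimulated A549 lung adenocarcinoma cells; signal is phosphorylated S6 detected by cytoblot immunostaining with HRP secondary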
# [18] = target: NADPH oxidase 2 (Homo sapiens) (UniProt P04839); test: compounds shifting NOX2 Amplex Red fluorescence – cell-based, HEK293-NOX2, PMA-stimulated, NOX inhibitor project, primary screen (AID 1159); conditions: 45 min, higher = more signal, called active from +8 up or from −8 down; also: test concentration not given here
# Sequence of NADPH oxidase 2 (Homo sapiens) (P04839 whole entry, looked up): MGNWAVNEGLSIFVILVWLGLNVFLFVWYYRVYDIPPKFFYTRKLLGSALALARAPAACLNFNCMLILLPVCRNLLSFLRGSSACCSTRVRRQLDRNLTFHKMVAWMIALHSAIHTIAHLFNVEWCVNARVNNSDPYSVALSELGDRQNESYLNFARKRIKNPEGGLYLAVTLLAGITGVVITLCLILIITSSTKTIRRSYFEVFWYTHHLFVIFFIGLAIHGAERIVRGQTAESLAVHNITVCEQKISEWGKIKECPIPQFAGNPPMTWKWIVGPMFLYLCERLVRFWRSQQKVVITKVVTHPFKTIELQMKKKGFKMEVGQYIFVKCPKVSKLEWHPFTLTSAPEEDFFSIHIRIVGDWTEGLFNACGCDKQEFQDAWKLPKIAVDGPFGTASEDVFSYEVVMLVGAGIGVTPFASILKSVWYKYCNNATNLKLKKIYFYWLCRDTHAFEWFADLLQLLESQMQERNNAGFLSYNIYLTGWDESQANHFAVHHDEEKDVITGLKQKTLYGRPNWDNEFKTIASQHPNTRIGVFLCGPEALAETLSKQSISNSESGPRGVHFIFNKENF
# [19] = target: NADPH oxidase 4 (Homo sapiens) (UniProt Q9NPH5); test: compounds shifting NOX4 Amplex Red fluorescence – cell-based, HEK293-NOX4, tetracycline-induced, NOX inhibitor project, primary screen (AID 1160); conditions: HEK293-NOX4, Amplex Red H2O2 fluorescence, 45 min; higher = more signal, called active from +8 up or from −8 down
# Sequence of NADPH oxidase 4 (Homo sapiens) (Q9NPH5 whole entry, looked up): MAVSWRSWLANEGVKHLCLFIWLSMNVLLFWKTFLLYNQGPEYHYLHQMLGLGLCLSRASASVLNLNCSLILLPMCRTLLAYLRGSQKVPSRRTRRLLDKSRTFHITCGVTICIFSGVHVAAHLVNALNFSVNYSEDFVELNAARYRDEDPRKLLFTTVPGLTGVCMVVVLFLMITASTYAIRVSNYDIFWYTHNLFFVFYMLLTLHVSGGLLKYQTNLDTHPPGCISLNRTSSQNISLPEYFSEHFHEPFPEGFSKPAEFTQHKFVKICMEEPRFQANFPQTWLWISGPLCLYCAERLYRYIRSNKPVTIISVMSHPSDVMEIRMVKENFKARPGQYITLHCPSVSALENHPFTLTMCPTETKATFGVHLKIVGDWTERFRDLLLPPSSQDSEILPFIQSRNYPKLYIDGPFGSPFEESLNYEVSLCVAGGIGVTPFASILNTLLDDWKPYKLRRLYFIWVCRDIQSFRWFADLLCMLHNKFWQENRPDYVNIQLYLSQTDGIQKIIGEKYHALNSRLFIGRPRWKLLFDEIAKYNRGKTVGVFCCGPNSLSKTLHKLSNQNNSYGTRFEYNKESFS
# [20] = target: NADPH oxidase 5 (Homo sapiens) (UniProt Q96PH1); test: compounds shifting NOX5 Amplex Red fluorescence – cell-based, HEK293-NOX5, NOX inhibitor project, primary screen (AID 1161); conditions: HEK293-NOX5, ionomycin, 45 min, higher = more signal
# Sequence of NADPH oxidase 5 (Homo sapiens) (Q96PH1 whole entry, looked up): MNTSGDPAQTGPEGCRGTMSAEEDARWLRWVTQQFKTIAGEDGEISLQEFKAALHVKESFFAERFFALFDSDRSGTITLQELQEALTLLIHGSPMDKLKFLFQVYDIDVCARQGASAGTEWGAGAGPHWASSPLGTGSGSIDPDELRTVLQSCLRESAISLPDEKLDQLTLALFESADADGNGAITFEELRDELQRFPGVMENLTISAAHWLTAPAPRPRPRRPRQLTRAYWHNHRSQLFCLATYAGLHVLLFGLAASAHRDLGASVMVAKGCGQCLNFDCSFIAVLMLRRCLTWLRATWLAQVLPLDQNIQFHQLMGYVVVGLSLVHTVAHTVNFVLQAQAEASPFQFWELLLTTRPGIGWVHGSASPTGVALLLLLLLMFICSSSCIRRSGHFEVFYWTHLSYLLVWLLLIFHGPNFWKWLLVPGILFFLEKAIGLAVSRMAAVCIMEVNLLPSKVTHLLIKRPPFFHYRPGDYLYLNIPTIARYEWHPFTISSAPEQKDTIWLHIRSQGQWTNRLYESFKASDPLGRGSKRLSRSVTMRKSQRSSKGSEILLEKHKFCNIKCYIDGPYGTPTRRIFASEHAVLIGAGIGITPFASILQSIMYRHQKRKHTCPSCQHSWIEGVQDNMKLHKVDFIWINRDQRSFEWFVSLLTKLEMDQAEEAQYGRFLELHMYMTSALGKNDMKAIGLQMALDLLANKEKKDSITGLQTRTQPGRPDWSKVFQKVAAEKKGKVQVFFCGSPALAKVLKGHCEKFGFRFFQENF
Compound,composite z-score [1],z-score [2],z-score [3],z-score [4],z-score [5],composite z-score [6],composite z-score [7],composite z-score (Torsin-1A (Homo sapiens) [8]),composite z-score (Torsin-1A (Homo sapiens) [9]),composite z-score [10],z-score [11],composite z-score [12],z-score [13],z-score [14],z-score [15],z-score [16],z-score [17],z-score [18],z-score [19],z-score [20]
CCN1C(=O)[C@H]2[C@H]3[C@H](O)[C@H](O)CC(=NO[C@@H](C)c4cn([C@H](CO)Cc5ccccc5)nn4)[C@@H]3CC[C@H]2C1=O,0.283,-0.0863 (inactive),0.451 (inactive),0.727 (inactive),0.511 (inactive),-0.138,0.0051,0.651,0.435,0.486,0.115 (inactive),0.0618,0.202 (inactive),0.453 (inactive),0.357 (inactive),0.146 (inactive),-0.66,0.0799 (inactive),-2.08 (inactive),0.0391
COC(=O)CC=C[C@@H](C)[C@@H](C=NO[C@H](C)c1cn([C@H](CO)Cc2ccccc2)nn1)NS(=O)(=O)c1ccc(C)cc1,-0.0374,-1.29 (inactive),0.92 (inactive),1.98 (inactive),0.767 (inactive),0.912,-0.0531,0.708,1.8,0.285,-0.0528 (inactive),0.173,2.17 (inactive),0.674 (inactive),0.605 (inactive),0.22 (inactive),-1.07,0.679 (inactive),0.685 (inactive),-0.0369
C#CCCCON=C1C[C@@H](O)[C@@H](O)[C@@H]2[C@@H]3C(=O)N(c4cccc(Oc5ccccc5)c4)C(=O)[C@@H]3CC[C@H]12,-0.591,-0.593 (inactive),0.0591 (inactive),-0.57 (inactive),-0.236 (inactive),-0.77,-0.191,0.32,0.855,-1.01,0.496 (inactive),0.042,1.7 (inactive),0.977 (inactive),0.773 (inactive),0.232 (inactive),-0.203,-0.683 (inactive),0.186 (inactive),-0.676
CC[C@@H](c1ccccc1)n1c(=O)n2n(c1=O)[C@H]1[C@H](O)[C@@H]3O[C@@H]3C(=O)[C@H]1CC2,-0.0319,-3.57 (inactive),0.206 (inactive),-1.02 (inactive),2.92 (inactive),0.092,-0.0762,0.0045,-0.146,0.678,0.289 (inactive),-0.101,-0.48 (inactive),-0.38 (inactive),-0.0399 (inactive),-0.139 (inactive),-0.126,-6.29 (inactive),-0.0502 (inactive),0.324
CCN1C(=O)[C@H]2[C@H]3[C@H](O)[C@H](O)CC(=NOCC(C)C)[C@@H]3CC[C@H]2C1=O,-0.111,-0.101 (inactive),0.258 (inactive),-0.929 (inactive),-0.2 (inactive),0.017,0.038,0.729,0.634,1.31,-1.87 (inactive),-0.245,0.344 (inactive),0.365 (inactive),0.456 (inactive),0.379 (inactive),-0.126,0.603 (inactive),0.324 (inactive),-0.654
CCOC(=O)[C@H](CC(C)C)NC(=O)CCC1CC(OC(=O)NCc2cccc3ccccc23)CC2(CCCC(COC(=O)NCc3ccncc3)O2)O1 (stereo not given in full),-0.0656,-0.905 (inactive),-0.243 (inactive),0.562 (inactive),0.633 (inactive),0.629,0.0074,0.126,0.565,1.25,0.432 (inactive),-0.142,7.59 (inactive),1.02 (inactive),-0.416 (inactive),0.42 (inactive),0.351,0.402 (inactive),0.142 (inactive),0.365
CC(C)(C)N1C(=O)[C@H]2[C@H]3[C@H](O)[C@H](O)CC(=O)[C@@H]3CC[C@H]2C1=O,-0.0326,-1.07 (inactive),-0.25 (inactive),-0.93 (inactive),-0.785 (inactive),0.179,-0.109,0.236,0.261,0.525,-0.767 (inactive),-0.147,0.126 (inactive),0.0976 (inactive),-1.24 (inactive),-0.0131 (inactive),0.413,-3.23 (inactive),0.0825 (inactive),0.309
Cn1c(=O)n2n(c1=O)[C@H]1[C@H](O)[C@@H]3O[C@@H]3C(=O)[C@H]1CC2,0.0242,0.0801 (inactive),0.0513 (inactive),-1.29 (inactive),-0.69 (inactive),0.924,-0.041,0.961,0.198,0.537,0.498 (inactive),-0.0984,-0.259 (inactive),-0.0607 (inactive),-0.596 (inactive),0.18 (inactive),-0.0231,-1.2 (inactive),0.171 (inactive),0.888
